# Results as given in ChEMBL document CHEMBL4513216, “Probing the Open Global Health Chemical Diversity Library for Multistage-Active Starting Points for Next-Generation Antimalarials” (ACS Infect Dis, 2020).
# Out of some 69,000 compounds screened, about 8,600 (12%) showed an effect of 50% or more. This is one part of a sample in which strong results are shown more often than they occur.
# Test system: Plasmodium berghei
# Experiment: Screen against P. berghei liver stage (PbLuc), transformed with Luciferase, at 10uM
# Format: functional, HepG2
# Settings: tested at 10 uM
row,Structure (SMILES),INHIBITION [%]
1,CN1C(=O)CO[C@H](c2ccc(NC(=O)c3cccc(F)c3)cc2)[C@H]1CO,38.1
2,CC(C)c1cc(CSCCC(=O)O)no1,-46.4
3,CCn1c(=NC(=O)CSCC(=O)Nc2nccs2)sc2ccccc21,88.1
4,c1nc(CCC2CCCN2)cc(N2CCCCCC2)n1 (stereo not drawn),5.11
5,COc1ccc(C(=O)N2CCOCC2c2[nH]ncc2C)cc1F (stereo not drawn),3.75
6,CCCC(NC(=O)c1cncc(C)c1)c1nnn[nH]1 (stereo not drawn),23.5
7,NC(=O)Nc1cccc(C(=O)N(Cc2ccc(F)cc2)C2CC2)c1,13.5
8,Cc1nc(C(C)(C)C)sc1C(=O)NCCNc1ncccn1,10
9,COc1c(C2CCCN2C(=O)c2ccc(C(N)=O)s2)c(C)nn1C (stereo not drawn),2.93
10,Cn1cc(CN2CCC(F)(F)C3(CCN(c4cccc(F)c4)C3)C2)cn1 (stereo not drawn),-0.371
11,CNC(=O)[C@@H]1C[C@H]2CN(Cc3ccc(C)s3)C[C@H]2N1C(C)=O,34.6
12,O=C(NCc1ccccn1)[C@H]1COC[C@H]2CN(c3ncccn3)C[C@H]21,41
13,COc1cc(N2CCCC(c3ncc[nH]3)C2)ncn1 (stereo not drawn),28.4
14,CCS(=O)(=O)NCC(=O)N1CC2(CCCC2)c2c(F)cccc21,62.4
15,O=C(NC1CC1)[C@H]1C[C@H]2OCC[C@H]2N(Cc2ccc(F)cc2)C1,-15.3
16,CNc1nc(CNC(=O)Nc2ccc(SC)c(F)c2)cs1,-4.35
17,Cc1ccc(-c2cc(N)c(=O)n(CC(=O)NC3CCCC3)n2)s1,6.32
18,COCC(=O)N1CCCC1c1cccc(C)c1C (stereo not drawn),17.1
19,O=C1CC(c2cccs2)Cc2[nH]c(=O)ccc21 (stereo not drawn),-32.1
20,CN(Cc1cccs1)C(=O)CN1CCCCC1Cn1cncn1 (stereo not drawn),59.3
21,COc1cc(N2CCO[C@H]3[C@@H](Oc4cccnc4)CC[C@@H]32)ncn1,23.5
22,O=C(NC[C@]1(O)CCN(Cc2ccsc2)C[C@H]1O)c1c[nH]cn1,-0.275

row,Structure (SMILES),INHIBITION [%]
1,CCOCC1CN(Cc2cccc(C#N)c2)Cc2nccn2C1 (stereo not drawn),41.8
2,CN1CCCC[C@@H]2[C@H]1[C@@H](c1ccccc1)CCN2C(=O)c1cnccn1,46.1
3,Cc1noc(C)c1CN(Cc1cccs1)C1CCS(=O)(=O)C1 (stereo not drawn),36.1
4,COCCC(=O)N[C@H]1CN(c2nc(C)c3c(n2)CCCC3)C[C@@H]1C1CC1,20.4
5,Cc1ccc(C(=O)N2Cc3c(CN4CCCCC4)nn(C)c3C2)o1,28.4
6,Cc1ccc(C(=O)Nc2c(C(=O)N(C)C)nn(C)c2C)cc1,-10.6
7,CCN1CCN(C2CCN(Cc3nc(CCOC)no3)CC2)C1=O,19.4
8,COc1ccc(COCC(O)CNC(=O)c2cc(C)no2)cc1 (stereo not drawn),5.03
9,CC(C)C1Nc2ccccc2C(=O)N1CC(=O)Nc1nc2c(s1)CCC2 (stereo not drawn),16.5
10,CCNC(=O)c1cccc(CNC(=O)c2cnc(C(C)(C)C)s2)c1,-6.94
11,O=C(NCc1cccnc1)c1cn(CCc2ccccc2)nn1,12.9
12,COc1ccc(C(=O)C2CCCN(c3cc(N)ncn3)C2)c(C)c1 (stereo not drawn),60.1
13,CCC1(CC)CC(=O)N(CC(O)c2ccc(F)cc2)C1=O (stereo not drawn),-15
14,Cc1ccccc1N1CCN(c2nc(N(C)C)nc3c2CCNC3)CC1,88.5
15,c1ccc(CN2CCCC3(CCN(CC4CCCO4)CC3)C2)nc1 (stereo not drawn),62
16,CCOC1CCN(C(=O)NCc2cccc(-n3cccn3)c2)CC1,1.98
17,Cc1cc(C)n(CC(=O)N2CCCCC2CCc2cccs2)c(=O)n1 (stereo not drawn),31.2
18,CN1CCc2nc3cc(C(=O)NCc4cccs4)ccc3c(=O)n2CC1,21.1
19,Cn1cccc1C(=O)N1CC[C@H]2[C@H]1CCN2CC1CC1,55.6
20,CCc1ccc(C(C)NC(=O)CCc2nc(-c3nnc[nH]3)no2)cc1 (stereo not drawn),38.8
21,CC(C)CN1CCc2[nH]cnc2C12CCN(C(=O)c1ccnn1C)CC2,65.8
22,Cc1ccccc1C(Nc1ncnc2c1CCNC2)c1ccccc1 (stereo not drawn),36.8

row,Structure (SMILES),INHIBITION [%]
1,Cc1ccc(NC(=O)C2CSCN2C(=O)c2cnccn2)cc1C (stereo not drawn),23.25
2,O=C(CC1CC1)NCc1cn2c(n1)CN(Cc1cccnc1)CC2,33.4
3,CN(C)c1cc(CC(NC(=O)C2CC2)c2ccccc2)nc(C2CC2)n1 (stereo not drawn),37.1
4,COCCCNC(=O)CN(C)C(=O)c1cc2cc(C)ccc2nc1C,5.885
5,Cc1nc2n(n1)CC(NCc1nc(-c3ccccn3)no1)CC2 (stereo not drawn),0
6,COc1c(NC(=O)N(C)CCOc2ccccc2)c(C)nn1C,-24.6
7,Cc1c(-c2ccccc2)ncn1CC(c1cccnc1)N1CCOCC1 (stereo not drawn),37.2
8,CN(C)c1ccccc1CN1CCCC(N2CCCC2=O)C1 (stereo not drawn),51.7
9,NCC1CCC(C(NC(=O)C2CC2)c2ccccn2)CC1 (stereo not drawn),29.3
10,N#Cc1ccccc1CN1CCC(c2nccn2CC(N)=O)CC1,-15.3
11,Cc1cnn(CC2CCCCN2Cc2cc(C)no2)c1 (stereo not drawn),4.245
12,CCOCCCn1c(NC(=O)c2cc(C)no2)nc2ccccc21,5.7
13,CCN(CCc1ccccc1)Cn1nc(C)c2c(C)onc2c1=O,56.1
14,CCn1ncc2c1CCCC2NCc1ccc2c(c1)OCCO2 (stereo not drawn),1.51
15,COc1cc(N(C)Cc2cc(C(C)(C)C)n[nH]2)ncn1,-45
16,CCn1cc(CN2CCC(N3CCC(O)CC3)CC2)cc1C#N,64.9
17,Cn1c(C2CC2)nc2c1CCN(Cc1nc3ccccc3s1)C2,43.5
18,COc1ccccc1NC(=O)c1cc2c([nH]c1=O)CCCC2=O,-15.9
19,COCCNC(=O)N1CC(Cc2ccccc2F)C1,-20.6
20,CCN(CC)C(=O)CN(C)C(=O)c1ccc(-c2ccsc2)nc1C,59.5
21,Cc1ccc(NC(=O)Cn2cc(I)cn2)cc1,23.2
22,O=c1[nH][nH]cc1-c1ccnc(NCCc2cccc(O)c2)n1,63.4

row,Structure (SMILES),INHIBITION [%]
1,CCc1nc(N2CCN(c3ncccc3C#N)CC2)c2cnn(C)c2n1,53.7
2,Cn1c(=O)[nH]c(=O)n2c(CC(=O)Nc3ccccc3)cnc12,32.5
3,CNc1cc2c(nn1)CCN(C(=O)c1cc(C)no1)C2,-65.3
4,O=c1cnc2ccccc2n1CCCn1ccnc1,34
5,Cc1ccc2c(n1)N(C)CCN(Cc1ccco1)C2,3.88
6,COCCN1CCCCC12CC(=O)N(c1ccccc1OC)C2 (stereo not drawn),93.7
7,Cc1cnn(CCNCC(O)COc2ccc(F)cc2)c1 (stereo not drawn),54.4
8,CCN1CCOC(CNCc2ccc(OCc3ccccn3)cc2)C1 (stereo not drawn),3.5
9,CCc1nnc(CN2CCc3ccc(S(N)(=O)=O)cc32)o1,18
10,COc1ccc2c(c1)OCC(Cc1ccc(CN)cn1)C2 (stereo not drawn),-45.5
11,COc1cnc(C2(O)CCN(C(=O)c3ccco3)CC2)c(OC)n1,29.3
12,Cc1cc(CN2CCOC(CNc3cccnn3)C2)no1 (stereo not drawn),7.12
13,Cc1nc(C(=O)N2CCOC(Cc3ccccc3)C2)co1 (stereo not drawn),-48.5
14,Cc1nc2c(c(NC3CC3)n1)CCN(C(=O)CCO)CC2,56.7
15,Cc1nc(C2CCCN2C(=O)CN(C)Cc2ccccc2)no1 (stereo not drawn),34
16,CCn1cnnc1CNC(=O)NC(c1ccc(OC)cc1)C1CC1 (stereo not drawn),32.5
17,Cc1ccc(C(=O)N2C[C@@H]3OCCN(CCN4CCCC4)[C@@H]3C2)cn1,19.9
18,COc1ncc(-c2ccc(C(N)=O)cc2)c(OC)n1,9.41
19,CCc1ncncc1C(=O)NCCNS(=O)(=O)c1ccc(C)cc1,-70.7
20,c1csc(CN2Cc3[nH]nc(COCC4CC4)c3C2)c1,46.7
21,Cc1cccc(COc2ccc(NC(=O)C(C)NC(N)=O)c(C)c2)c1 (stereo not drawn),61.3
22,CC(C)CN1CCc2[nH]nc(C(=O)N3CCCC3)c2C1,45.7

row,Structure (SMILES),INHIBITION [%]
1,Nc1ccnc(CNc2cc(F)ccc2OCC2CCCO2)n1 (stereo not drawn),54.4
2,COc1c(C2CCCN2Cc2csc(C(C)C)n2)c(C)nn1C (stereo not drawn),20.1
3,CCOc1ccc(Cl)c(C(=O)NCc2ccc(C(=O)NC)cc2)n1,14.7
4,CCc1cnc(CN(C(C)=O)C2CCN(CCN3CCCCC3)C2)o1 (stereo not drawn),31.9
5,Cc1oc(-c2cc(F)cc(F)c2)nc1CN1C[C@@H](C)NC[C@@H]1C,-6.61
6,CN(Cc1csc(-c2cccs2)n1)CC(O)CO (stereo not drawn),51.5
7,CCC(=O)N1CCC2(CCC(N3CCCC3)c3ccccc32)CC1 (stereo not drawn),40.8
8,CC(=O)N1CCC(Cc2cnc(-c3c(C)n[nH]c3C)cn2)C1 (stereo not drawn),36.4
9,O=C(c1ccno1)N1CCOC[C@H](Oc2ccc(C(F)(F)F)cc2)C1,50.2
10,CCc1nc(N)nc(N2CCCC3(CCN(C)CC3)CC2)c1C,-56.2
11,COc1cccc(CCC(=O)N2CCN(Cc3noc(C)n3)CC2)c1,-30.7
12,Cc1c(C2=NS(=O)(=O)N(C)C(C(=O)Nc3ccc(Br)cc3)=C2)cnn1C,49.9
13,CCn1ncnc1C(C)NC(=O)C1CCN(C(C)C)CC1 (stereo not drawn),-1.64
14,Cc1noc(C)c1CN1CC[C@H]2OCC[C@@]2(C(=O)NC2CCCC2)C1,17.1
15,Cc1ccc(CN2Cc3nnn(C)c3C(COCC3CC3)C2)s1 (stereo not drawn),71.8
16,Cc1noc(C)c1CN1C[C@@H]2COC[C@@H](C(=O)N3CCCCO3)[C@@H]2C1,39.2
17,CCn1cc(NS(=O)(=O)c2ccc(Br)s2)c(C(=O)NCC(C)C)n1,-0.217
18,CCN1CCN(C(C)CNC(=O)Nc2nc3ccccc3s2)CC1 (stereo not drawn),59.4
19,Cc1cc(CN2CCN(C(=O)CCc3ccco3)CC2)on1,14
20,CCn1c(C)nnc1CN(C)C1CCN(CCS(=O)(=O)CC)C1 (stereo not drawn),-49.5
